Values without a mark were called inactive. Inconclusive results are not listed. A call without a number means that no potency is given here. Activity calls are given as the source filed them. Unless noted, the call rests on the fitted dose curve; in most records, active means well fitted curve in the direction sought with a large enough effect in the repeat runs; inconclusive means weak or mixed curves; inactive means no such curve, though single readings can be large; an effect the other way counts as inactive or inconclusive.
Assays:
[1] = qHTS assay to identify small molecule agonists of the androgen receptor (AR) signaling pathway in the presence of an antagonist - cell viability counter screen (AID 1259379); further: nearly all actives have a fitted effect of over 25% in size; further: potency means the concentration at half of the fitted maximal effect
Method in brief: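 A CellTiter-Fluor read-out measured viability of MDA-kb2 reporter cells (MMTV promoter with AR and GR response elements). Treatment: nilutamide 3.0uM final with compounds at 15 concentrations, 16 hr, 37C, 0% CO2.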

[2] = qHTS assay to identify small molecule agonists of the estrogen receptor beta (ER-beta) signaling pathway - cell viability counter screen (AID 1259380); further: nearly all actives have a fitted effect of over 30% in size; further: potency means the concentration at half of the fitted maximal effect
Method in brief: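 Cells used were ER-beta-UAS-bla HEK293T in medium with 2% charcoal-stripped FBS. They were treated for 16 hr at 37C. Viability came from CellTiter-Glo luminescence.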

[3] = qHTS assay to identify small molecule antagonists of the estrogen receptor beta (ER-beta) signaling pathway - cell viability counter screen (AID 1259382); further: series mostly up to about 92 µM; nearly all actives have a fitted effect of over 55% in size
Method in brief: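 Agonist-stimulated (1nM E2) ER-beta-UAS-bla HEK293T cells are incubated with library compounds for 16 hr at 37C. Cell viability is then assessed in the reporter-assay wells by adding CellTiter-Glo and reading luminescence after 30 min.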

[4] = molecular target: Estrogen receptor (Homo sapiens) (UniProt P03372); assay: qHTS assay to identify small molecule agonists of the estrogen receptor alpha (ER-alpha) signaling pathway in the presence of an antagonist (AID 1259383; calls by dose curve; further: top concentration of the series differs between compounds; nearly all actives have a fitted effect of over 15% in size)
Estrogen receptor (Homo sapiens), sequence (P03372 whole entry, looked up): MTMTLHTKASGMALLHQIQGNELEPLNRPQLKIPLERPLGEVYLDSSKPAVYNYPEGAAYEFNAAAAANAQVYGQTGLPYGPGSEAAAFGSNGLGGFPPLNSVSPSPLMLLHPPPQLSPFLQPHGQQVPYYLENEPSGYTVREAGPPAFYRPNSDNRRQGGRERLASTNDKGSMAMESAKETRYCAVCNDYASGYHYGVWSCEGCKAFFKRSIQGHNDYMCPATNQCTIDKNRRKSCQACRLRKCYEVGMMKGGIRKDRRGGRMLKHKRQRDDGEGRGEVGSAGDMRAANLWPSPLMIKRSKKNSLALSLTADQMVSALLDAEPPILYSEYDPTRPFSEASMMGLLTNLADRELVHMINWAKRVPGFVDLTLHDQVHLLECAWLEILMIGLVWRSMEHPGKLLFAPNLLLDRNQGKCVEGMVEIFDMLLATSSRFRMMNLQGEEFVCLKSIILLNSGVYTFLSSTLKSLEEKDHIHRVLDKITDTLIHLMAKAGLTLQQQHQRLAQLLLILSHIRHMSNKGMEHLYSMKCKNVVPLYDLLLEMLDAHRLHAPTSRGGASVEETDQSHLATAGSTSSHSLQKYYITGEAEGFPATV
Method in brief: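 Using VM7Luc4E2 cells seeded 24hr before treatment, antagonist ICI-182,780 (10.0nM final) was added, followed by compounds at 15 concentrations. Plates incubated 22hr; ONE-Glo luminescence quantified reporter activity.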

[5] = molecular target: Thyrotropin receptor (Homo sapiens) (UniProt P16473); assay: qHTS assay to identify small molecule antagonists of the thyroid stimulating hormone receptor (TSHR) signaling pathway (AID 1259385; calls by dose curve; further: nearly all actives have a fitted effect of over 20% in size; further: potency means the concentration at half of the fitted maximal effect)
Thyrotropin receptor (Homo sapiens), sequence (P16473 whole entry, looked up): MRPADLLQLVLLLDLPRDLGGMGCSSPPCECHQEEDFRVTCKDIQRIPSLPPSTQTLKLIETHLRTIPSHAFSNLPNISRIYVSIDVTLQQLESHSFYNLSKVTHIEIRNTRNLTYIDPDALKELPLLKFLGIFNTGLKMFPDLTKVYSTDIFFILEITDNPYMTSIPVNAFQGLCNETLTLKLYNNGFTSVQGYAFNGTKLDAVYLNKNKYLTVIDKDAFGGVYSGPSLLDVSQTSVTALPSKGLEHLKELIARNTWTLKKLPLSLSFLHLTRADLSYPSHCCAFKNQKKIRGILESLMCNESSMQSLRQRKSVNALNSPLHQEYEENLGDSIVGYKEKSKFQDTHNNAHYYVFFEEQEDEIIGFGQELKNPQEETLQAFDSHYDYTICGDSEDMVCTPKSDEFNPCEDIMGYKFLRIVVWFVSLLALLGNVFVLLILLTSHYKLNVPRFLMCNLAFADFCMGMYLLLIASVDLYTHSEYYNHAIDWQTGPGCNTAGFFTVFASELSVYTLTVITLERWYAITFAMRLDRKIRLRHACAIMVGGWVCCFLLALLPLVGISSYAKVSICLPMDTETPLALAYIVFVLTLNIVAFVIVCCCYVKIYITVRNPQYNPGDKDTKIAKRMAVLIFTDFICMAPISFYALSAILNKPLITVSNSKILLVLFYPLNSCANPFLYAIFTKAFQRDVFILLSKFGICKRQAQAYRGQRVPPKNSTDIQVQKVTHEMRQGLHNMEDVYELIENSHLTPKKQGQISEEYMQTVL
Method in brief: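 TSHR-HEK293 cells (800/well) plated 18 h, then compounds with Ro20-1724 and TSH at 1.5 ng/mL final, 30 min at room temperature. cAMP quantified by HTRF (cAMP-d2/anti-cAMP-cryptate, 1 h); 15 concentrations in triplicate.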

[6] = qHTS assay to identify small molecule agonists of the estrogen receptor alpha (ER-alpha) signaling pathway in the presence of an antagonist - cell viability counter screen (AID 1259386);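 further: cells exposed to compounds for 22 h at 37 °C before the viability read; nearly all actives have a fitted effect of over 30% in size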; further: potency means the concentration at half of the fitted maximal effect
Method in brief: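 ICI-182,780 at 10.0nM final accompanies the compound titration (15 concentrations, 22hr, 37C) on VM7Luc4E2 cells. The CellTiter-Fluor fluorescence readout runs in the same wells as the luciferase assay.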

[7] = qHTS assay to identify small molecule agonists or antagonists of the thyroid stimulating hormone receptor (TSHR) signaling pathway - wild type cell line counter screen (AID 1259384; calls by dose curve)
Method in brief: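 Wild-type Hek293 cells, 800/well, 18 h at 37C, then compound with Ro20-1724 for 30 min RT. cAMP by HTRF (cAMP-d2/anti-cAMP cryptate), 1 h RT, fluorescence read. 15 concentrations, triplicates.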

[8] = molecular target: Androgen receptor (Homo sapiens) (UniProt P10275); assay: qHTS assay to identify small molecule agonists of the androgen receptor (AR) signaling pathway in the presence of an antagonist (AID 1259381; calls by dose curve; further: nearly all actives have a fitted effect of over 15% in size)
Androgen receptor (Homo sapiens), sequence (P10275 whole entry, looked up): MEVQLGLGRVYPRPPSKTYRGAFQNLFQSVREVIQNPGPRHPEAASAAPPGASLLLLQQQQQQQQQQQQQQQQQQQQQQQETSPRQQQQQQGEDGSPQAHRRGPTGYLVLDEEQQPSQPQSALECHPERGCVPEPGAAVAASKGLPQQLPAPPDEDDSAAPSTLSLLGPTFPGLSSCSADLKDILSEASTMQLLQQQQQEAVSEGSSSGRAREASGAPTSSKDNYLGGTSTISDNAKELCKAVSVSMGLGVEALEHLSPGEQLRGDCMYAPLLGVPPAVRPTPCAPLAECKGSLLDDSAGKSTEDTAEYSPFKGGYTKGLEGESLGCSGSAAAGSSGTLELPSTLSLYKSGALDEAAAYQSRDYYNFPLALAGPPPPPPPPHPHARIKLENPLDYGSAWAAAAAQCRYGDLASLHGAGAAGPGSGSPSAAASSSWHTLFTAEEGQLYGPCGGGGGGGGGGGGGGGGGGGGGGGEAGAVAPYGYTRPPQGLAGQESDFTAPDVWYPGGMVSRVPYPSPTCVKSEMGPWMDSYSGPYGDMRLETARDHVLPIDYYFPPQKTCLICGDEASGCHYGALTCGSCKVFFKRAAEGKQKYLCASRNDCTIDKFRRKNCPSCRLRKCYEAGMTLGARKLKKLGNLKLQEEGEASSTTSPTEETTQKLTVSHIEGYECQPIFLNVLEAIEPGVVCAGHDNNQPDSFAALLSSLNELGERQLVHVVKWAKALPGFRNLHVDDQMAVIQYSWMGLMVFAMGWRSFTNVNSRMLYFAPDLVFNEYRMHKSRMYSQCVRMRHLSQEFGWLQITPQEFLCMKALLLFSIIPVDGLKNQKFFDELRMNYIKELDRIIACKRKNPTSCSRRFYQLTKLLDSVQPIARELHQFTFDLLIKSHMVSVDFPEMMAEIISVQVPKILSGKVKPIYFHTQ
Method in brief: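 Using human MDA-kb2 cells with an MMTV promoter–luciferase construct (AR and GR response elements), agonist activity is scored under 3.0uM nilutamide (final) co-treatment; 16hr incubation, 37C, luminescence readout via ONE-Glo.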

| SMILES | Potency [1] | Potency [2] | outcome [3] | Potency [4] | Potency [5] | Potency [6] | outcome [7] | Potency [8] |
| --- | --- | --- | --- | --- | --- | --- | --- | --- |
| CC(C)S | inactive | inactive | inactive | inactive | inactive | inactive |  |  |
| CCC(=O)O[C@]1(C(=O)SCF)[C@H](C)C[C@H]2[C@@H]3C[C@H](F)C4=CC(=O)C=C[C@]4(C)[C@@]3(F)[C@@H](O)C[C@@]21C | inactive | inactive | inactive | inactive |  | inactive | inactive |  |
| CC(C)C[C@H](NC(=O)OCC1c2ccccc2-c2ccccc21)C(=O)O | inactive | 61.1 µM (active) |  |  | inactive | inactive | inactive |  |
| NC1=NCC2c3ccccc3Cc3ccccc3N12 (centres undefined) | inactive | inactive | inactive |  |  | inactive |  |  |
| CCN(CC)CCOc1ccc(Cc2ccccc2)cc1 | inactive |  | inactive | inactive | 29.8 µM (active) | inactive | inactive |  |
| CCOc1ccccc1N | 54.1 µM (active) |  |  | inactive | inactive |  | inactive |  |
| O=Cc1ccc(F)c(Br)c1 |  |  | inactive | inactive | inactive | inactive |  |  |
| COc1ccc2nc(NC(=O)Nc3ccccc3)sc2c1 | inactive | 10.6 µM (active) |  |  | inactive | inactive | inactive |  |
| CN(CCCN1c2ccccc2CCc2ccccc21)CC(=O)c1ccc(Cl)cc1 | inactive |  |  | inactive | inactive | inactive | inactive |  |
| CCCN(CCC)C(=O)C(CCC(=O)O)NC(=O)c1ccccc1 (centres undefined) | inactive | inactive | inactive |  |  | inactive |  |  |
| CCc1cc(Cl)c(OC)c(C(=O)NC[C@@H]2CCCN2CC)c1O | inactive |  | inactive | inactive |  | inactive |  |  |
| C=CC1CO1 (centres undefined) | inactive |  | inactive |  | inactive | inactive |  |  |
| NCCCN1CCN(CCCN)CC1 |  | inactive | inactive | inactive | inactive | inactive | inactive | inactive |
| O=Cc1ccc(O)c(O)c1O |  | inactive |  |  | inactive |  | inactive | inactive |
| CC1(C)C(=O)N(Cl)C(=O)N1Br | inactive | inactive | inactive |  |  | inactive |  |  |
| C1CSCCS1 | inactive | inactive | inactive |  | inactive | inactive |  |  |
| C[C@@H](N)C(=O)O |  | inactive | inactive |  | inactive | inactive | inactive | inactive |
| CCCCCCCCCCCCOCCOS(=O)(=O)O | inactive | 48.6 µM (active) |  | inactive |  | inactive | inactive |  |
| CCCCCCOc1ccc(N)cc1 | inactive | 17.2 µM (active) |  |  |  | inactive |  |  |
| CCOc1ccc2nc(N)sc2c1 | inactive |  | inactive | inactive | inactive | inactive | inactive |  |
| Nc1ccc(Oc2ccc(N)c(N)c2)cc1 | inactive |  | inactive | inactive |  | 54.5 µM (active) | inactive |  |

| SMILES | Potency [1] | Potency [2] | outcome [3] | Potency [4] | Potency [5] | Potency [6] | outcome [7] | Potency [8] |
| --- | --- | --- | --- | --- | --- | --- | --- | --- |
| Cc1ccccc1C(=O)Nc1ccc(C(=O)N2CCCC(O)c3cc(Cl)ccc32)c(C)c1 (centres undefined) | inactive | 23.7 µM (active) | inactive |  |  | inactive |  |  |
| CC(C)(C)c1ccc(OC(=O)c2ccccc2O)cc1 | inactive |  | inactive |  |  | inactive | inactive |  |
| CN1CCN(C2=Nc3cc(F)ccc3Cc3ccccc32)CC1 | inactive |  |  | inactive | inactive | inactive |  | inactive |
| CCN(O)CC | inactive | inactive | inactive |  |  | inactive |  |  |
| Clc1cccc(-c2cc(Cl)cc(Cl)c2)c1 | inactive |  | inactive | inactive | 52.5 µM (active) | inactive |  |  |
| Cc1nc(-c2ccccn2)ncc1C(=O)Nn1cc(C)c2cc(F)ccc21 | inactive |  |  | inactive | inactive | inactive |  | inactive |
| CC(C)(CO)[C@@H](O)C(=O)NCCC(=O)O |  | inactive | inactive | inactive | inactive | inactive | inactive |  |
| COC(C)CCO (centres undefined) |  | inactive | inactive |  | inactive | inactive | inactive | inactive |
| CCN(CC)C(=O)N(CC)CC | inactive | inactive | inactive |  |  | inactive |  |  |
| CCCCNc1cc(C(=O)O)cc(S(N)(=O)=O)c1Oc1ccccc1 |  |  | inactive |  | inactive | inactive | inactive |  |
| O=C(O)[C@@H]1CSCN1 |  | inactive | inactive |  | inactive | inactive | inactive |  |
| Cc1cc2nc(N)sc2cc1C |  | 30.9 µM (active) |  |  | inactive | inactive | inactive | inactive |
| CC1CN(c2ccccc2)NC1=O (centres undefined) | inactive |  | inactive |  | inactive | inactive | inactive |  |
| CC1=NN(c2cc(Cl)c(S(=O)(=O)O)cc2Cl)C(=O)C1N=Nc1ccc(S(=O)(=O)O)cc1 (centres undefined) |  | inactive | inactive |  | inactive | 61.1 µM (active) | inactive |  |
| C/C(=N\O)[C@@H](C)NCC(C)(C)CN[C@H](C)/C(C)=N/O | inactive | inactive | inactive |  | inactive | inactive |  |  |
| CCCCC(=O)O[C@]1(C(=O)CO)[C@H](C)C[C@H]2[C@@H]3CCC4=CC(=O)C=C[C@]4(C)[C@@]3(F)[C@@H](O)C[C@@]21C |  | inactive | inactive | inactive | inactive | inactive | inactive |  |
| COc1nc(C)nc(NC(=O)NS(=O)(=O)c2ccccc2OCCCl)n1 | inactive |  | inactive | inactive |  | inactive |  |  |
| CC/C=C\CCOC(=O)C(C)C |  | inactive | inactive | inactive | inactive | inactive |  |  |
| CCC(=O)Nc1ccc(O)cc1 |  | inactive | inactive | inactive | inactive | inactive | inactive |  |
| CCOC(=O)COc1ccc2c(c1)CC(NCC(O)c1cccc(Cl)c1)CC2 (centres undefined) |  |  | inactive | inactive | inactive |  | inactive |  |

From PubChem BioAssay (Tox21)
